Laboratory results from PubChem BioAssay (NCI).
The panel holds about 83,000 compounds, 20% with a hit somewhere; the sample as a whole holds those more often.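 Treatment: one concentration, 48 hours, 96-well format. Scoring: percent growth, with anything below 10 considered active.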 The source made the active and inactive calls.

Key:
Assay in all cases: NCI-60 one-dose screen, 48 h (100 = growth as untreated, 0 = no growth, -100 = all killed)
Conditions in all cases: 10 µM unless noted
BT-549 breast = system: BT-549 breast
MDA-MB-435 melanoma = system: MDA-MB-435 melanoma
SW-620 colon = system: SW-620 colon
MCF7 breast = system: MCF7 breast
HCC-2998 colon = system: HCC-2998 colon
KM12 colon = system: KM12 colon

Measured: growth

O=C(O)c1ccc(-n2cc(/C=N/Nc3ccc(Cl)cc3Cl)c(-c3ccccc3)n2)cc1
inactive: BT-549 breast 79.3% | MDA-MB-435 melanoma 95.5% | SW-620 colon 96.3% | MCF7 breast 69.8% | HCC-2998 colon 101% | KM12 colon 83.4%

O=c1nc(-c2ccccc2)c2cc(-c3ccc(N4CCCC4)nc3)ccc2[nH]1
inactive: BT-549 breast 64% | SW-620 colon 45.8% | MCF7 breast 35.4% | HCC-2998 colon 80.5% | KM12 colon 56.7%
active: MDA-MB-435 melanoma -1.96%

c1ccc(-c2n(Cc3ccc4ccccc4n3)cc[n+]2Cc2ccc3ccccc3c2)cc1
active: BT-549 breast 3.57% | MDA-MB-435 melanoma 2.12% | SW-620 colon 8.55% | HCC-2998 colon -13.2% | KM12 colon -38.5%

Cc1ccccc1NC(=O)c1sc2nc(C)c(C(C)O)cc2c1N (stereo not given)
active: MDA-MB-435 melanoma 1.71%
inactive: BT-549 breast 57.8% | SW-620 colon 36.8% | MCF7 breast 21% | HCC-2998 colon 67.9% | KM12 colon 27.7%

C=C1C(=O)O[C@H]2[C@H]1CC/C(COC(=O)NCC(=O)Nc1ccc(OC)c(C(N)=O)c1O)=C\CC[C@@]1(C)O[C@@H]21
inactive: BT-549 breast 47.4% | MDA-MB-435 melanoma 56.3% | SW-620 colon 10.6% | MCF7 breast 18.6% | HCC-2998 colon 102% | KM12 colon 92.8%

c1ccc(-c2n(Cc3ccc4ccccc4n3)cc[n+]2Cc2ccc3ccccc3n2)cc1
inactive: BT-549 breast 28% | MDA-MB-435 melanoma 15.4% | SW-620 colon 37.5% | HCC-2998 colon 26.6% | KM12 colon 15.8%

O=C(C[n+]1cccc2cc(Cl)ccc21)c1ccc2c(c1)CCCC2
active: MCF7 breast 4.57%
inactive: BT-549 breast 22.2% | MDA-MB-435 melanoma 10.8% | SW-620 colon 35.6% | HCC-2998 colon 27.7% | KM12 colon 14.7%

COC(=O)[C@]1(C)CCC[C@]2(C)[C@H]3C[C@H]4C(C(C)C)=C[C@]3(CC[C@H]21)[C@@H]1C(=O)N(CCC#N)C(=O)[C@@H]14
inactive: BT-549 breast 59.5% | MDA-MB-435 melanoma 86.5% | SW-620 colon 89.9% | MCF7 breast 72.2% | HCC-2998 colon 94.1% | KM12 colon 82.7%

C=C1C(=O)O[C@H]2[C@H]1CC/C(COC(=O)CCCCCCCC(=O)OC/C1=C/CC[C@@]3(C)O[C@H]3[C@H]3OC(=O)C(=C)[C@@H]3CC1)=C\CC[C@@]1(C)O[C@@H]21
inactive: BT-549 breast 25.2% | MDA-MB-435 melanoma 29.9% | HCC-2998 colon 78.6% | KM12 colon 46.7%
active: SW-620 colon 7.61% | MCF7 breast 5.35%

CCO/C=N/S(=O)(=O)c1cc2c(cc1Cl)NC=NS2(=O)=O
inactive: BT-549 breast 101% | MDA-MB-435 melanoma 97.5% | SW-620 colon 94.9% | MCF7 breast 96.2% | HCC-2998 colon 102% | KM12 colon 107%

O=C(CCc1nnco1)c1nc2ccc([N+](=O)[O-])cc2[nH]1
inactive: BT-549 breast 106% | MDA-MB-435 melanoma 106% | SW-620 colon 106% | HCC-2998 colon 93.4% | KM12 colon 102%

CCCCc1ccc(N=Nc2ccc(OCC[N+](C)(C)C)cc2)cc1
inactive: BT-549 breast 56.4% | MDA-MB-435 melanoma 88.6% | SW-620 colon 49.6% | MCF7 breast 85.1% | HCC-2998 colon 25.6% | KM12 colon 29.9%

Cc1nc2sc(C(=O)Nc3cccc(Cl)c3C)c(N)c2cc1C(C)O (stereo not given)
inactive: BT-549 breast 51.3% | SW-620 colon 38.5% | MCF7 breast 16.6% | HCC-2998 colon 30.4% | KM12 colon 19.1%
active: MDA-MB-435 melanoma 1.51%

O=C1CS/C(=N/c2nnc(-c3ccc(O)cc3)s2)N1
inactive: BT-549 breast 100% | MDA-MB-435 melanoma 103% | SW-620 colon 107% | MCF7 breast 89.3% | HCC-2998 colon 102% | KM12 colon 100%

COC(=O)/C=C1\SC(=Nc2cccc(OC)c2)N(CCc2c[nH]c3ccccc23)C1=O
inactive: BT-549 breast 52.3% | MDA-MB-435 melanoma 62.5% | SW-620 colon 78.2% | MCF7 breast 25.8% | HCC-2998 colon 97% | KM12 colon 48.3%

COC1=CC=CC2(OC)C3(O)CCCc4cccc(c43)N3C(=O)COC132 (stereo not given)
inactive: BT-549 breast 103% | MDA-MB-435 melanoma 103% | SW-620 colon 103% | MCF7 breast 96.3% | HCC-2998 colon 103% | KM12 colon 105%

O=C(CCc1nnc2sc(OCc3ccccc3)nn12)c1nc2ccc([N+](=O)[O-])cc2[nH]1
inactive: BT-549 breast 102% | MDA-MB-435 melanoma 106% | SW-620 colon 107% | HCC-2998 colon 101% | KM12 colon 95.7%

O=C1NC(SCc2ccc(F)cc2)=N/C1=C/c1cccc(OCc2ccc(Cl)cc2)c1
inactive: BT-549 breast 87.2% | MDA-MB-435 melanoma 88.5% | SW-620 colon 54.1% | MCF7 breast 64.1% | HCC-2998 colon 92.1% | KM12 colon 88.9%

CN(C)c1ccc(-c2ccc3[nH]c(=O)nc(-c4ccc(F)cc4)c3c2)cn1
inactive: BT-549 breast 40.6% | SW-620 colon 29.8% | MCF7 breast 29.4% | HCC-2998 colon 84.3% | KM12 colon 31.5%
active: MDA-MB-435 melanoma 2.63%
